PubChem BioAssay AID1671463 (Sanford-Burnham Center for Chemical Genomics, 2021)
Screen size: about 370,000 compounds; about 520 (0.14%) were called active. What follows is part of a selection rich in actives, with near analogues and random picks from the rest. Unmarked numbers belong to inactive results. Rule as the data show it: active = activation above about 40%; inactive = the rest.

biological target: Atrial natriuretic peptide receptor 1 (Homo sapiens) (UniProt P16066); experiment: GC-A stimulated cGMP production enhancers – HEK293 GC-A cells, cGMP TR-FRET, EC30 ANP, primary screen (AID 1671463); settings: at 10 µM, hits give high values, 0% at EC30 ANP, 100% saturating ANP
Sequence (P16066 whole entry, looked up): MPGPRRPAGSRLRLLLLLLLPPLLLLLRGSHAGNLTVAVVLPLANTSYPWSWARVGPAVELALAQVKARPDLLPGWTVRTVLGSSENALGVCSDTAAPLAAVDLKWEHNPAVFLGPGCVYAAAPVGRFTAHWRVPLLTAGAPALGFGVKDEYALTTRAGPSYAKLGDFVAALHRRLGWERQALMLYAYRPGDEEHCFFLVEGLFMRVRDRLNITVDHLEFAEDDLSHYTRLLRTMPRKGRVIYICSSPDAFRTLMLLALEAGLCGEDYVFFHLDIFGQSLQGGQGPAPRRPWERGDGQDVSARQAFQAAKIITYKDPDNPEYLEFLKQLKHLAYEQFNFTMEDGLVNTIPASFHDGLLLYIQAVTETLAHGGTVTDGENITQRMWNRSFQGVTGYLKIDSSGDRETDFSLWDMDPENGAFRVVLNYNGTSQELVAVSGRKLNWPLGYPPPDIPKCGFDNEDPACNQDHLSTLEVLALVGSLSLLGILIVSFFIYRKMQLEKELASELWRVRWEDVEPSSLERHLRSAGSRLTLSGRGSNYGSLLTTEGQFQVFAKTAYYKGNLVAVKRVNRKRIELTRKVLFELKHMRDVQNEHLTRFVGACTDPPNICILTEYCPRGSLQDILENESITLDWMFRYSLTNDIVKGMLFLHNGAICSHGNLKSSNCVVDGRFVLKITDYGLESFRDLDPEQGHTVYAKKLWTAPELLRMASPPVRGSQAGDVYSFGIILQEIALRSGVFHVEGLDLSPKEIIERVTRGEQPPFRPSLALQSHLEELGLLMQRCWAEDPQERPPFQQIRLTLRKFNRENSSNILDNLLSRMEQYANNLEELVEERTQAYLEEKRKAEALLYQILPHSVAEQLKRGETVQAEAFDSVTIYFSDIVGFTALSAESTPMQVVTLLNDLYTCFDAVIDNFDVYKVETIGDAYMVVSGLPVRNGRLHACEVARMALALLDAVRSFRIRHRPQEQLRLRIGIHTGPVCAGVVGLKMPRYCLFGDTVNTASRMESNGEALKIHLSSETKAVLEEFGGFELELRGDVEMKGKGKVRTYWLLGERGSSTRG

| Structure (SMILES) | activation |
| --- | --- |
| COc1ccc(N(CCC#N)S(=O)(=O)c2ccc(Cl)cc2)cc1 | -7.67% |
| CCn1c(CSc2nc(C)cc(C)n2)nnc1SCC(N)=O | -2.17% |
| Cc1cc(C)nc(S/C=C/C(=O)c2ccccc2)n1 | 43.5% (active) |
| O=C1C=C(c2ccnc3cc(Cl)ccc23)C[C@@H](c2ccc3c(c2)OCO3)C1 | 0.61% |
| CCCCOc1ccc(N(CC(=O)NCC2CCCO2)C(=O)CCC(=O)Nc2cc(C)ccn2)cc1 (stereo not drawn) | 0.77% |
| Cc1cccc(Cn2c(N3CCN(c4ccccc4)CC3)nc3c2c(=O)n(C)c(=O)n3C)c1 | -29% |
| CCNC(=O)N1CCN(S(=O)(=O)c2ccc3c(c2)OCCCO3)CC1 | -0.67% |
| C=CCOc1ccc(/C=C2/C(=O)ON=C2C)cc1OCC | 41% (active) |
| C=CCOc1ccc(/C=N/n2cncn2)cc1OC | 7.58% |
| COC(=O)Nc1ccc(S(=O)(=O)N2CCN(CCN3C(=O)C4C5C=CC(C5)C4C3=O)CC2)cc1 (stereo not drawn) | -1.89% |
| Cc1nc(-c2nnc(SCC(=O)Nc3cc(C(F)(F)F)cc(C(F)(F)F)c3)n2C)cs1 | 1.31% |
| Cc1ccc(C(c2nnnn2CS(=O)(=O)c2ccc(C)cc2)N2CCC(C)CC2)cc1 (stereo not drawn) | -0.04% |
| O=C(Cn1nnc(-c2ccc3c(c2)OCO3)n1)NCc1ccco1 | -5.64% |
| CCCSc1nsc(N)n1 | -1.07% |
| [O-][n+]1c2c(nn1-c1ccc(Cl)c(Cl)c1)-c1nonc1CC2 | 9.72% |
| Cc1cc(C)nc(NC(=O)Nc2ccccc2C(F)(F)F)n1 | 9.79% |
| C/C=C/c1ccc(OCCOc2ccc(C=O)cc2OC)c(OC)c1 | 3.2% |
| CCc1ccc(Oc2coc3cc(O)ccc3c2=O)cc1 | 9.73% |
| O=C1C=CC(=O)N1c1ccc(N2CCCCC2)cc1 | 50.5% (active) |
| CC1(C)CC(=O)c2cnc3nc4ccccc4n3c2C1 | 1.08% |
| CC1CCC(N2CC(=O)N(Cc3ccc4c(c3)OCO4)C(c3ccc(F)cc3)C2=O)CC1 (stereo not drawn) | -15.6% |
| O=C(c1ccc(CS(=O)Cc2ccccc2Cl)o1)N1CCN(c2ccccc2)CC1 (stereo not drawn) | -8.64% |
| C#CCOc1ccc(/C=C2/C(=O)ON=C2C)cc1OCC | 43.3% (active) |
| CCOc1cc(/C=N/O)ccc1OCc1ccccc1F | -0.44% |

| Structure (SMILES) | activation |
| --- | --- |
| O=C(CCC1CCCN(Cc2ccc(O)c(Cl)c2)C1)NCc1ccccc1F (stereo not drawn) | 3.25% |
| CC#CC[N+](C)(C)CCCCCC | 1.8% |
| Cc1nc(-c2ccc(Cl)cc2)sc1C1(C)CC(c2ccc(Br)cc2)=NO1 (stereo not drawn) | -0.28% |
| O=C(COC(=O)CSc1nnc(-c2ccc(Cl)cc2)o1)Nc1cc(Cl)cc(Cl)c1 | 60.5% (active) |
| COc1ccc(C2CC(c3cccc(OC)c3)=NN2c2ccc(S(N)(=O)=O)cc2)cc1 (stereo not drawn) | 6.44% |
| CCOC(=O)N1CCN(C(=O)CSc2nnc(-c3c[nH]c4ccccc34)n2CCOC)CC1 | -1.3% |
| CCCCS(=O)c1snnc1C (stereo not drawn) | 1.27% |
| O=C(CN1C(=O)c2ccc([N+](=O)[O-])cc2C1=O)Nc1nnc(C2CC2)s1 | 5.52% |
| Cc1cccc(-n2ncc(Cl)c(Cl)c2=O)c1 | 40.6% (active) |
| CN1CCC(=NNC(=O)CN(c2cccc(Cl)c2)S(C)(=O)=O)CC1 | 0.89% |
| NC(N)=NCCCc1cn(CC(=O)N2CCNCC2)nn1 | -2.97% |
| CN1C[C@]2(C=C3CCCCC3n3c(=O)n(-c4ccccc4)c(=O)n32)N=C1NC(=O)c1ccccc1 (stereo partly drawn) | -1.71% |
| CC(C)Oc1ccc(S(=O)(=O)N2CCOCC2)cc1NC(=O)C1CCCC1 | 0% |
| C=C1CCN([C@H](C(=O)NCc2cc(OC)c(OC)c(OC)c2)C(C)C)S(=O)(=O)c2ccccc21 | 4.37% |
| O=C1CC[C@@H](COc2ccc3[nH]cc(-c4ccccc4)c3c2-c2ccccc2)N1 | 2.69% |
| COc1ccc(CCNC(=O)CSc2nc3c([nH]2)c(=O)n(C)c(=O)n3C)cc1 | -1.99% |
| c1coc(CCNc2ncnc3ccc(-c4ccc5c(c4)OCO5)cc23)c1 | 43.1% (active) |
| Cc1nc(CNc2ncnc3ccc(-c4ccc5c(c4)OCO5)cc23)cs1 | 5.54% |
| COC(=O)c1c(NC(=O)COc2ccc(Cl)cc2Cl)sc2c1CC(C)(C)NC2(C)C | 6% |
| COc1ccc(C(CC(=O)c2ccccc2)S(=O)(=O)c2ccccc2)cc1 (stereo not drawn) | -10.5% |
| CCc1c(C)[nH]c(=S)c(C#N)c1C | 2.4% |
| CCCCCn1c(SCCC(C)C)nc2c1c(=O)[nH]c(=O)n2C | 1.84% |
| CC(C)CCSc1ncnc2c1oc1nc3c(cc12)COC(C)(C)C3 | -1.1% |
| CCOC(=O)c1c(C)[nH]c(=S)c(C#N)c1-c1ccccc1 | 49.5% (active) |

| Structure (SMILES) | activation |
| --- | --- |
| CS(=O)(=O)c1cccc(-c2ccc3nncn3c2)c1 | 4.9% |
| O=C(NCCc1ccccc1)c1c[nH]c2ccc(F)cc2c1=O | 1.93% |
| COc1ccnc2c1c(=O)n(Cc1cccc(F)c1)c(=O)n2C | 8.86% |
| C#CCN([C@H](C(=O)OC)C(C)CC)S(=O)(=O)c1ccccc1Br (stereo partly drawn) | -4.19% |
| CCOc1ccc(Oc2c(Cl)cnn(-c3ccc(C)cc3)c2=O)cc1 | 4.6% |
| Cc1nc(Cl)c2oc3ccccc3c2n1 | 41.1% (active) |
| Cc1ccc(S(=O)(=O)N2C[C@@H]3CCCC[C@@H]3[C@@H](C)[C@H]2c2cn(Cc3ccccc3)c3ccc(F)cc23)cc1 | 3.1% |
| CCCn1nnnc1NC(=O)COc1ccc(Cl)cc1C | 0.54% |
| NC(=O)C1=C[C@H](c2csc3ccccc23)C[C@H](OCc2ccc(CO)cc2)O1 | -0.65% |
| COC(=O)c1ccc(C2C3=C(Nc4nnnn42)c2ccccc2OC3)cc1 (stereo not drawn) | 1.48% |
| COc1cc(CNc2ncn[nH]2)ccc1OCc1ccccc1C | 0.42% |
| COC(=O)CN1C(=O)[C@H]2[C@@H](C3CC3)N3C(=O)CN(Cc4ccc(-c5ccccc5)cc4)C(=O)[C@@]3(Cc3ccccc3)[C@H]2C1=O | 4.81% |
| COc1cc(F)c(C2=CC(=O)CC(C)(C)C2)cc1F | 0.01% |
| Cc1ccc(C(=O)NC(=S)Nc2ccc3[nH]c(=O)[nH]c3c2)cc1C | -4.45% |
| CC(C)(CNC(=O)Cc1ccc(Cl)cc1Cl)N1CCOCC1 | 1.34% |
| O=C1CCCCC1Sc1ccc(Cl)cc1[N+](=O)[O-] (stereo not drawn) | -7.33% |
| CC(=O)Oc1c(C(=O)c2nnc(C)o2)c(=O)n(Cc2ccccc2)c2ccccc12 | -0.69% |
| Cc1cc(NC(=O)CS(=O)(=O)c2cn(C)c3ccccc23)no1 | 1.25% |
| COc1ccccc1-n1nnnc1S(=O)(=O)Cc1ccc(Cl)cc1 | 0.71% |
| O=C(O)C1CCCN1S(=O)(=O)c1ccc(Br)cc1 (stereo not drawn) | 3.81% |
| COCCCN1C(=O)C(=O)/C(=C(/O)c2ccc(S(=O)(=O)N3CCOCC3)cc2)C1c1ccc(F)cc1 (stereo not drawn) | 1.53% |
| Cn1c(=O)c2c(nc(N/N=C/c3cccs3)n2Cc2ccc(Br)cc2)n(C)c1=O | 18.6% |
| CSCCC(Nc1ccc(S(=O)(=O)N2CCOCC2)cc1[N+](=O)[O-])C(=O)OCC(=O)N(C(C)C)C(C)C (stereo not drawn) | 3.61% |
| CC1(C)CC(N(Cc2ccccc2)C(=O)Cc2ccccc2)CCO1 (stereo not drawn) | -16.2% |

| Structure (SMILES) | activation |
| --- | --- |
| CCOc1ccc2nc(Cl)c(C3CC(c4ccccc4)=NN3C(=O)c3cccs3)cc2c1 (stereo not drawn) | 1.83% |
| COc1cc(/C=C2/C(=O)ON=C2C)ccc1OCc1ccccc1F | 51.8% (active) |
| COc1ccc(C2OC(=O)CC2C(=O)NC(C)C)cc1 (stereo not drawn) | -0.27% |
| CCCCOc1ccc(NC(=O)[C@@H]2CCCN2C(=O)C2CCN(S(=O)(=O)c3ccc(C)cc3)CC2)cc1 | 2.31% |
| Cc1[nH][nH]c(=O)c1C(c1ccc(-c2ccc(Cl)cc2)o1)c1c(C)[nH][nH]c1=O | 3.79% |
| O=C(NCCCO)/C(=C\C=C\c1ccccc1)NC(=O)c1ccccc1Cl | 1.06% |
| CCN(CC)C(CNC(=O)CSc1nnnn1-c1cccc(F)c1)c1ccco1 (stereo not drawn) | 2.86% |
| C[C@@H](O)c1nc2ccccc2n1N | 1.42% |
| Cc1cccc(C(=O)Nc2ccccc2-c2nnn(CC(=O)Nc3ccc4c(c3)OCCO4)n2)c1 | -13.7% |
| C[C@H](NS(=O)(=O)c1ccc(Cl)cc1)C(=O)OCC(=O)N1CCOCC1 | 7.01% |
| O=C(NCCCN1CCCCCC1)c1ccc(N2CCCC2=O)cc1 | -0.43% |
| CCN(CC(=O)Nc1cc(Cl)ccc1C)C(=O)CSCc1ccc(C)cc1 | -0.6% |
| Cc1ccsc1C(=O)NCCc1ccco1 | 5.29% |
| CCc1c(-c2ccccc2OC)ncn1CCc1ccccc1OC | -8.39% |
| C=CCOc1ccc(/C=N/NC(=O)C(C)Sc2ccccn2)cc1OCC (stereo not drawn) | 1.12% |
| O=C(Nc1ccon1)c1nc[nH]c1C(=O)NCc1ccccc1 | -0.12% |
| COc1ccccc1C(=O)N(C1=NC(C)CS1)c1ccc(Cl)cc1 (stereo not drawn) | -15.5% |
| COc1ccc(NC(=S)SC)cc1OC | 1.77% |
| Cc1ccc(N2C(=O)C3C4C=CC(CC4)C3C2=O)cc1Cl (stereo not drawn) | 2.95% |
| CCCc1cc(=O)[nH]c(SCC(=O)c2c(N)n(CC(C)C)c(=O)n(C)c2=O)n1 | -6.69% |
| COc1ccc(N(CC(=O)NCC2CCCO2)C(=O)CCC(=O)Nc2nccs2)c(OC)c1 (stereo not drawn) | 4.75% |
